# In PubChem BioAssay:
# A number with no mark means an inactive call. Where a call stands in place of a potency, no number is given. For some of these results: Potency and affinity values are given separately. The source made the active and inactive calls. Unless noted, no rule for the calls is given here.
# How the values were obtained:
# [1] = HepG2 cytotoxicity, primary screen, cytotoxicity control for P. falciparum antimalarial project, cell-based, ATP luminescence (AID 2303;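 active = inhibition above 50%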); details: HepG2 viability, 24-48 h, at 10 µM, stronger effect = higher value
# [2] = molecular target: L-lactate dehydrogenase (Plasmodium falciparum (isolate CDC / Honduras)) (UniProt Q27743); assay: PfLDH activity inhibition – cell lysate, 3D7 strain, counter-screen for P. falciparum growth inhibition project (AID 2304); details: P. falciparum 3D7 crude extract, LDH APAD/NBT absorbance; at 2 µM; stronger effect = higher value
# [3] = inhibition of 3D7 malaria parasite growth – strain 3D7 (AID 2306); details: P. falciparum 3D7 erythrocytic growth, LDH absorbance, 72 h; at 2 µM; stronger effect = higher value
# [4] = molecular target: Calcium-dependent protein kinase 1 (Plasmodium falciparum (isolate 3D7)) (UniProt P62344); assay: PfCDPK1 kinase inhibitors, biochemical, TCAMS library (AID 1159585; cut-off not given, nearly all actives have IC50 up to about 0.98 µM;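 also: inhibitors leave more ATP so luminescence rises with inhibition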); details: recombinant PfCDPK1, Kinase-Glo ATP depletion luminescence
# [5] = molecular target: Plasmodium falciparum protein kinase 6 (PK6, PF3D7_1337100) (UniProt Q8IDW1); assay: PfPK6 kinase inhibitors, biochemical, TCAMS library (AID 1159586); details: recombinant PfPK6, Kinase-Glo ATP depletion luminescence
# [6] = molecular target: Protein kinase 7 (PK7), Plasmodium falciparum 3D7 (PF3D7_0213400) (UniProt Q7YTF7); assay: inhibition of Plasmodium PK7 catalytic activity – biochemical, TCAMS antimalarial set, Kinase-Glo luminescence (AID 1159587); details: recombinant PfPK7, Kinase-Glo ATP depletion luminescence
# [7] = molecular target: Calcium-dependent protein kinase 4 (Plasmodium falciparum (isolate 3D7)) (UniProt Q8IBS5); assay: PfCDPK4 kinase inhibitors, biochemical, TCAMS library (AID 1159588; cut-off not given, nearly all actives have IC50 up to about 0.91 µM); details: recombinant PfCDPK4, Kinase-Glo ATP depletion luminescence
# [8] = antimalarial activity against Dd2 strain (AID 2302;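 active = growth inhibition above 50% at the single 2 µM test dose, taken to imply half-maximal potency below 2 µM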); details: P. falciparum Dd2 in RBCs, LDH growth readout, 72 h; at 2 µM; stronger effect = higher value
# Sequence of Plasmodium falciparum protein kinase 6 (PK6, PF3D7_1337100) (Q8IDW1 1-305): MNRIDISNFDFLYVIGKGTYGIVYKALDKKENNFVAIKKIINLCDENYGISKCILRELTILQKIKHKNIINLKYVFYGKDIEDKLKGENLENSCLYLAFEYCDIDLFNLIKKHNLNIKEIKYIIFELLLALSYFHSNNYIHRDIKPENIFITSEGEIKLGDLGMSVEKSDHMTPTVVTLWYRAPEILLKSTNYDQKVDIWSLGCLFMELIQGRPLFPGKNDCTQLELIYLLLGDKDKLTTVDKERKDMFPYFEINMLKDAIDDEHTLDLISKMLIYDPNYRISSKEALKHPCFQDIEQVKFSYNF
# Sequence of L-lactate dehydrogenase (Plasmodium falciparum (isolate CDC / Honduras)) (Q27743 whole entry, looked up): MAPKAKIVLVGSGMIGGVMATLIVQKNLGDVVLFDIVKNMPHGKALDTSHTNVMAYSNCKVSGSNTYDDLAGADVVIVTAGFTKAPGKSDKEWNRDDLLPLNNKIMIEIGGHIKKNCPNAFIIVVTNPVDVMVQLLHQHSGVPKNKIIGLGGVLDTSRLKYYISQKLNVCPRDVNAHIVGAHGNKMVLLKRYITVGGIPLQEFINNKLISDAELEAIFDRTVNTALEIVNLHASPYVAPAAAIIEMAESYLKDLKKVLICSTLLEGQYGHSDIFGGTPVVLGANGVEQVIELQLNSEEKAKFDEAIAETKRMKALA
# Sequence of Calcium-dependent protein kinase 4 (Plasmodium falciparum (isolate 3D7)) (Q8IBS5 whole entry, looked up): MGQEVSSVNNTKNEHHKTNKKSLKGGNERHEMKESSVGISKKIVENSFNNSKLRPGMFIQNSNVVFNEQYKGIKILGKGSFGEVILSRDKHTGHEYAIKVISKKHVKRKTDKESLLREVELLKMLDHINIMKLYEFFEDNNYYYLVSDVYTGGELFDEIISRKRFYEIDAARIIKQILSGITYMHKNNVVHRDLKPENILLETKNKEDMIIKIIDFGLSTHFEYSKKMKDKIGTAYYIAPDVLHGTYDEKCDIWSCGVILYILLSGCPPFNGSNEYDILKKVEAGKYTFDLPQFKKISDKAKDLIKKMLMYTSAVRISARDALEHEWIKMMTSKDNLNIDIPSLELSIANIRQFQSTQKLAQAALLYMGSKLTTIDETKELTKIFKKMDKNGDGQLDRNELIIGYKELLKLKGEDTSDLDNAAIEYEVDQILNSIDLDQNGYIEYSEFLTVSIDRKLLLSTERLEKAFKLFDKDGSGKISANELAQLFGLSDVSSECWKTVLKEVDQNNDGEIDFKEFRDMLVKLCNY
# Sequence of Calcium-dependent protein kinase 1 (Plasmodium falciparum (isolate 3D7)) (P62344 whole entry, looked up): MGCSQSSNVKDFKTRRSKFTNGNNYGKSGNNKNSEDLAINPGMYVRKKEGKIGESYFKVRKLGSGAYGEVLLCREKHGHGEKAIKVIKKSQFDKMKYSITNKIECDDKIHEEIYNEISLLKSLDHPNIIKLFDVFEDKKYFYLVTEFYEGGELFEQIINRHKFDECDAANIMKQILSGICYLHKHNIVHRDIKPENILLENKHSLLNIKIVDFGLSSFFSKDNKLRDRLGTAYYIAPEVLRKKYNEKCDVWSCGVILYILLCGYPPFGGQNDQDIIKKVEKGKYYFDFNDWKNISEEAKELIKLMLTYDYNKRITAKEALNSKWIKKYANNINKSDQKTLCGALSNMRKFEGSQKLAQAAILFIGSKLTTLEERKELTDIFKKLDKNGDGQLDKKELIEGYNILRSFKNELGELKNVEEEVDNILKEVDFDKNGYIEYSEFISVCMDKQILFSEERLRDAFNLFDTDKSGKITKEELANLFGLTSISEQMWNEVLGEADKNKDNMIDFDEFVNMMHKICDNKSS
# Sequence of Protein kinase 7 (PK7), Plasmodium falciparum 3D7 (PF3D7_0213400) (Q7YTF7 1-343): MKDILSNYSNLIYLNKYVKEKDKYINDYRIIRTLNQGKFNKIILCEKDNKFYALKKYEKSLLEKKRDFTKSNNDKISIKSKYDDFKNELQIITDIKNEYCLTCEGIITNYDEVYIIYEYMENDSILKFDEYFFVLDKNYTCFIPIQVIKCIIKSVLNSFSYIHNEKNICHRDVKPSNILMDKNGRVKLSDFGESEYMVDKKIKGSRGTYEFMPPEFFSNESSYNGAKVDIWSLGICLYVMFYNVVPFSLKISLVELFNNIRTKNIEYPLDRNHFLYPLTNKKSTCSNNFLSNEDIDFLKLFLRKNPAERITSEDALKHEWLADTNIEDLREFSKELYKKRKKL
Compound,inhibition [1],inhibition [2] [%],growth inhibition [3],outcome [4],outcome [5],outcome [6],outcome [7],growth inhibition [8]
CCCN1CCN(CCNc2c3ccccc3nc3ccccc23)CC1,13%,3,88% (active),inactive,inactive,inactive,inactive,–
CC(CC1CCCCC1)NCc1ccccc1OCCC(=O)N1CCCC1C(N)=O (stereo unspecified),5%,8,97% (active),inactive,inactive,inactive,inactive,–
O=C(NCCCCN1CCC(c2ccc3c(c2OCCOCCO)CCCC3)CC1)c1ccc(-c2ccc(C(F)(F)F)cc2)cc1,44%,-5,97% (active),inactive,inactive,inactive,inactive,–
Cc1ccc(-n2c(C)cc(C(=O)CN3C(=O)NC(Cc4ccccc4)C3=O)c2C)cc1 (stereo unspecified),-11%,3,82% (active),inactive,inactive,inactive,inactive,–
Cc1cc2c(cc1C(F)(F)F)N(C(=O)Nc1ccc(C(=O)NCCN3CCCC3)cc1)CC2,10%,3,100% (active),inactive,inactive,inactive,inactive,–
CCn1c(-c2nonc2N)nc2c(-c3cccc(NC(=O)NCc4ccccc4)c3)ncc(OCCCN)c21,5%,-7,99% (active),inactive,inactive,inactive,inactive,–
O=C(Nc1ccc(C(F)(F)F)cc1)c1cc(Cl)cc2[nH]c(C(F)(F)F)nc12,86% (active),-1,102% (active),inactive,inactive,inactive,inactive,–
C=CCOc1cc(Cc2cnc(N)nc2N)cc(OC)c1OC,-14%,2,81% (active),inactive,inactive,inactive,inactive,–
c1ccc2c3c([nH]c2c1)C(c1ccc2c(c1)CCO2)N(c1ncnc(N2CCN(CCCN4CCOCC4)CC2)n1)CC3 (stereo unspecified),37%,-2,80% (active),inactive,inactive,inactive,inactive,–
Cc1nc(Nc2ccc(F)cc2)nc(N2CCc3ccccc3[C@@H]2C)c1C,12%,-3,92% (active),inactive,inactive,inactive,inactive,–
CCS(=O)(=O)c1ccc(/C(=N/OC)c2ccc[nH]2)cc1,-6%,-2,85% (active),inactive,inactive,inactive,inactive,–
O=C(Nc1nccs1)c1sc2ccccc2c1O,-2%,-1,96% (active),inactive,inactive,inactive,inactive,–
Cc1nn(-c2ccccc2)nc1C(=O)N(Cc1ccc(-c2ccc(CNCCc3ccc(S(C)(=O)=O)cc3)cn2)cc1)C1CC1,9%,-2,84% (active),inactive,inactive,inactive,inactive,–
CC(C)Cc1csc(NC(=O)C=Cc2ccco2)c1C(=O)O,4%,-2,82% (active),inactive,inactive,inactive,inactive,–
CN(C)Cc1cccc(-c2ccc(NC(=O)c3ccc4c(=O)n(Cc5cnn(C)c5)cnc4c3)cc2)c1,12%,2,80% (active),inactive,inactive,inactive,inactive,–
COc1c(C2CCN(CCCCNC(=O)C=Cc3ccccc3C(F)(F)F)CC2)ccc2c1CCCC2,98% (active),-3,96% (active),inactive,inactive,inactive,inactive,–
N=C1SC(=Cc2cn[nH]c2-c2ccc(F)cc2)C(=O)N1c1nccs1,28%,-3,91% (active),inactive,inactive,inactive,inactive,–
COc1ccc2c(c1)C(C)(CCCN(C)C)C(=O)N2C (stereo unspecified),8%,-3,93% (active),inactive,inactive,inactive,inactive,–
CC(C)CNC(=O)c1ccc(-c2cccc(CN3CCC(N4CCCC4)CC3)c2)nc1,4%,-3,81% (active),inactive,inactive,inactive,inactive,–
COc1ccc(CN2CCN(CC(=O)Nc3cc(Cl)ccc3-n3cncn3)CC2)cc1F,0%,-1,93% (active),inactive,inactive,inactive,inactive,–
Cc1ccc(Nc2c3ccccc3nc3ccc(C)cc23)cc1,26%,-2,88% (active),inactive,inactive,inactive,inactive,–
Cc1cc(OCCCN2CCCC2)ccc1NC(=O)COc1ccc(Cl)cc1C(=O)c1cc(C#N)cc(C(F)(F)F)c1,18%,2,85% (active),inactive,inactive,inactive,inactive,–

Compound,inhibition [1],inhibition [2] [%],growth inhibition [3],outcome [4],outcome [5],outcome [6],outcome [7],growth inhibition [8]
COc1ccc(C2CC(c3cccs3)=NN2C(=O)COc2cccc(C(C)=O)c2)cc1OC (stereo unspecified),10%,-2,99% (active),inactive,inactive,inactive,inactive,–
S=C(Nc1ccc(Cl)cc1)Nc1ccc(Nc2ccccc2)cc1,14%,-4,84% (active),inactive,inactive,inactive,inactive,–
Cc1cc(OCCCN2CCC(NC(=O)c3ccc(Br)cc3)C2)c2ccccc2n1 (stereo unspecified),13%,-3,85% (active),inactive,inactive,inactive,inactive,–
O=C(Nc1cccc(-c2nn3ccccc3c2-c2ccnc(Nc3cccc(F)c3)n2)c1)C1CCCCC1,44%,3,85% (active),inactive,inactive,inactive,inactive,–
Nc1nc2ccc(CNc3ccc(C(=O)N[C@@H](CCC(=O)O)C(=O)O)cc3)cc2c(=O)[nH]1,2%,3,96% (active),inactive,inactive,inactive,inactive,–
CC(=O)Nc1ccc(CN2CCc3ccc(NS(=O)(=O)c4ccc(-c5cccc(C(F)(F)F)c5)cc4)cc3CC2)s1,23%,0,82% (active),inactive,inactive,inactive,inactive,–
O=C(c1ccccc1)N1CCC[C@](CCCN2CCN(c3ccccc3O)CC2)(c2ccc(Cl)c(Cl)c2)C1,16%,-3,80% (active),inactive,inactive,inactive,inactive,–
COc1cccc(-c2cc3c(NCc4ccncc4)nccc3s2)c1,0%,-2,87% (active),inactive,inactive,inactive,inactive,–
Nc1[nH]c2ccccc2c(=O)c1-c1nc2ccccc2s1,16%,-6,97% (active),inactive,inactive,inactive,inactive,–
c1ccc2sc(-c3csc(Nc4ccncc4)n3)nc2c1,-4%,-1,86% (active),inactive,inactive,inactive,inactive,–
C=CC(C)C1OC(=O)c2cc(OC)cc(OC)c21 (stereo unspecified),100% (active),-4,100% (active),inactive,inactive,inactive,inactive,–
CC(C)(CNCc1ccc(F)c(F)c1)c1nc(-c2ccc(Cl)c(O)c2)c(-c2ccncc2)[nH]1,74% (active),2,102% (active),–,inactive,inactive,inactive,89% (active)
Cn1cnc2c(Nc3ccncc3)nc(-c3ccc4c(c3)OCO4)nc21,19%,-1,96% (active),inactive,–,inactive,inactive,2%
CC(=O)Nc1nc(C)c(-c2csc(Nc3ccc(Cl)cc3)n2)s1,14%,0,96% (active),inactive,–,inactive,inactive,93% (active)
CNCC(C)(C)c1nc(-c2ccc(Cl)c(O)c2)c(-c2ccncc2)[nH]1,46%,-2,98% (active),–,inactive,inactive,inactive,96% (active)
Cc1ccc(S(=O)(=O)Nc2ccc(Nc3nccc(Nc4cccc5[nH]ncc45)n3)cc2)cc1,57% (active),6,90% (active),inactive,–,inactive,inactive,5%
CN(C)CC(O)COc1ccc(Nc2ncc([N+](=O)[O-])c(Nc3ccccc3O)n2)cc1 (stereo unspecified),47%,-4,100% (active),inactive,–,inactive,inactive,20%
CCN(CC)CCNc1nccc(N(C)c2ccc(NC(=O)Nc3cc(C(F)(F)F)ccc3F)cc2)n1,74% (active),1,97% (active),inactive,–,inactive,inactive,25%
CN(c1ccc(NC(=O)Nc2cc(C(F)(F)F)ccc2F)cc1)c1ccnc(NCCN2CCOCC2)n1,67% (active),-2,97% (active),inactive,–,inactive,inactive,73% (active)
C(=N\Nc1nccc2sc(-c3ccccc3)cc12)/c1cccnc1,-9%,8,97% (active),inactive,–,inactive,inactive,10%
COc1c(CN2CCOCC2)cccc1-c1cc2c(-c3ccc(C(=O)O)c(C(C)C)c3)ccnc2[nH]1,44%,-3,98% (active),inactive,–,inactive,inactive,90% (active)
